Screening results from PubChem.
Gli-Sufu block = Gli-Sufu pathway antagonists, primary screen, luciferase luminescence, Sufu-KO-LIGHT cells, uHTS; inhibition, % at 5 µM; actives 0.74% (n = 340,000); Sufu-KO-LIGHT fibroblasts, Gli luciferase reporter luminescence;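 active = inhibition above about 55%, limit read from the data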;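 note: 0% = DMSO-treated cells and 100% = wells with medium but no cells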
TAG inh = inhibitors of triacylglycerol accumulation, primary screen, cell-based, uHTS, fluorescence, H9c2 | H9c2 cells, Nile Red lipid (TAG) fluorescence; cells loaded with 200 µM oleic acid | inhibition, % at 12.5 µM | actives 0.66% (n = 230,000) | AID 651582, 2012;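 active = pattern-corrected inhibition of lipid staining of at least 50% with the nuclear-stain viability signal not falling by more than 50%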;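 note: 0% = DMSO wells and 100% = triacsin C control wells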
Shn3 inh set2 = reduction of Shn3 3'UTR firefly luciferase signal, primary screen, Schnurri-3 inhibitor project, cell-based, Clone20 osteoblasts, set 2 | Clone20 osteoblast Shn3 3'UTR firefly luciferase, 24 h | inhibition, % at 12.5 µM | actives 0.52% (n = 360,000);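 active = mean inhibition of at least 75% with every replicate also reaching 75%; inconclusive = mean inhibition at least 75% but some replicate below; inactive = mean inhibition below 75%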;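 note: 0% = median of neutral control wells and 100% = pilot-screen positive control compound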
aSyn UTR inh = MLPCN primary screen, SNCA 5' untranslated region; alpha-synuclein 5'UTR reporter, inhibitor activity; inhibition, % (tested at 7.5 µM); actives 0.82% (n = 300,000); in the data active = inhibition above about 60%; inconclusive = no clear call, values can overlap the other calls;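 note: H4 neuroglioblastoma cells stably carrying SNCA 5'UTR luciferase fusion; 0% = DMSO wells and 100% = positive control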
Jurkat NFkB inh = inhibitors of induced NF-kB luciferase reporter, primary screen, TCR NF-kB activation inhibitor project, cell-based, luminescence, uHTS; AID 435003, 2010; inhibition, % at 4 µM; Jurkat, PMA/ionomycin-induced NF-kB luciferase reporter; actives 0.53% (n = 330,000); in the data active = inhibition above about 50%
697 NFkB inh = inhibitors of PMA/ionomycin-induced NF-kB reporter, 697 cells, primary screen, B-cell NF-kB inhibitor project, cell-based, luminescence, uHTS. actives 0.33% (n = 330,000). inhibition, % at 4 µM. 697 B-cell NF-kB luciferase reporter, 16 h; in the data active = inhibition above about 35%
Jurkat NFkB conf = PMA/ionomycin-induced NF-kB reporter inhibitors, Jurkat retest, confirmation, T-cell NF-kB inhibitor project, cell-based, luminescence, single concentration; AID 435020, 2010; inhibition, % at 4 µM; actives 27% (n = 2,700); shares compounds with Jurkat NFkB inh; Jurkat NF-kB luciferase, 16 h;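 active = inhibition reaching about 45% at 4 µM in either replicate, limit read from the data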;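 note: plate controls were PMA/ionomycin stimulated DMSO wells for no effect and unstimulated DMSO wells for full effect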
697 NFkB conf = PMA/ionomycin-induced NF-kB reporter inhibitors, 697 retest, confirmation, B-cell NF-kB inhibitor project, cell-based, luminescence, single concentration; inhibition, % at 4 µM; AID 449746, 2010; 697 B-cell NF-kB luciferase, 16 h; actives 35% (n = 2,000); shares compounds with 697 NFkB inh; in the data active = inhibition mostly above about 28%, no sharp cut-off; inactive = mostly below about 22%
TAG conf = triacylglycerol accumulation inhibitors, retest, confirmation, cell-based, single concentration, Nile Red fluorescence, H9c2; actives 71% (n = 990); shares compounds with TAG inh; H9c2 lipid accumulation; cells loaded with 200 µM oleic acid; inhibition, % at 12.5 µM; AID 651629, 2012;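 active = mean inhibition across replicates of 40% or more; inactive = mean inhibition below 40%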;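 note: plate controls were DMSO only wells for no effect and Triacsin C treated wells for full effect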
* marks the source's active call; other numbers are inactive results; i = inactive; ? = inconclusive; . = no result shown. The list is not random: actives were taken first. Their share in the collection is about 2.3%.

SMILES | Gli-Sufu block | TAG inh | Shn3 inh set2 | aSyn UTR inh | Jurkat NFkB inh | 697 NFkB inh | Jurkat NFkB conf | TAG conf | others
COc1cccc(N(CC(=O)N2CCOCC2)S(C)(=O)=O)c1 | 12.9 | . | -0.7 | -14.0 | -12.8 | -9.0 | . | .
CCC(=O)Nc1ccc2nc(C3CC3)n(Cc3ccc(C(C)(C)C)cc3)c(=O)c2c1 | -64.8 | 0.6 | -3.8 | -149.6 | -192.0 | i | -104.6 | . | 697 NFkB conf=i
COC(=O)c1sccc1N/N=C/c1cccc(OC)c1O | -75.8 | -3.4 | 19.9 | -21.1 | -190.5 | -299.1 | -80.7 | . | 697 NFkB conf=-231.9
COc1cccc(N=Nc2ccc3ccccc3c2O)c1 | -34.0 | . | -80.8 | 22.1 | -196.8 | i | -112.2 | . | 697 NFkB conf=-295.1
Cc1cc(C)n(-c2nc3c(c(=O)[nH]c(=O)n3C)n2CC(O)COc2ccc(Cl)cc2Cl)n1 (stereo not drawn) | 17.2 | 81.9* | 26.3 | 73.2* | 50.6* | -31.1 | 46.2 | 74.4*
Cc1sc2nc(C3CC3)nc(SCC(=O)N3c4ccccc4CC3C)c2c1C (stereo not drawn) | 33.1 | -51.1 | 61.1 | 9.5 | -74.9 | i | . | . | 697 NFkB conf=i
COc1ccc(S(=O)(=O)N2N=C(C)Oc3ccccc3C2=O)cc1 | -3.2 | 63.4* | 11.2 | 2.5 | 53.0* | -28.0 | 44.4 | 53.6*
O=C(/C=C/Nc1ccccc1)c1ccccc1 | -105.5 | . | -12.6 | -33.4 | -191.3 | -260.5 | -58.8 | . | 697 NFkB conf=-184.7
O=C1[C@H]2CC3C=CC2(O3)[C@@H]2OCCCN12 (stereo partly drawn) | -6.7 | 14.6 | 11.7 | -0.2 | 2.9 | 24.0 | . | .
CCCCC(=NCCc1c(C)[nH]c2ccc(OC)cc12)C1=C(O)CC(c2ccccc2)CC1=O (stereo not drawn) | 23.4 | 61.2* | 19.5 | 119.1* | 69.0* | -55.5 | 13.4 | 65.7*
CC[C@@]1(O)C(=O)OCc2c1cc1n(c2=O)Cc2cc3c(N)cccc3nc2-1 | 65.2* | 22.2 | 36.2 | 102.5* | 81.2* | 77.5* | 84.1* | . | 697 NFkB conf=1.2
COc1cc(/C=N/N(C)c2ccccc2)ccc1O | -96.5 | -0.4 | -80.0 | -155.8 | -162.7 | -181.9 | 5.1 | .
O=C(O)c1cc(C(=O)C2CCCCC2)c[nH]1 | 5.2 | 6.1 | 0.0 | 14.8 | 21.2 | 14.2 | . | .
COc1cc2nc(NC(=O)c3ccccc3)sc(=O)c2cc1OC | -10.6 | . | 6.8 | 32.8 | 82.2* | 42.6* | 89.4* | . | 697 NFkB conf=54.2*
O=C(NC1CCCc2c1cnn2-c1ccccc1F)c1ccccn1 (stereo not drawn) | 20.9 | . | 3.1 | 52.8 | -65.8 | i | . | . | 697 NFkB conf=i
CCN1CCN(Cc2ccc(NC(=O)c3ccc(C)c(NC(=O)C(=O)c4c[nH]c5ccccc45)c3)cc2C(F)(F)F)CC1 | 26.9 | 77.2* | ? | 111.6* | 95.3* | 0.3 | 23.6 | 79.1*
O=C(Nc1nc2ccc(C(=O)N3CCCCC3)cc2s1)C1CCCCC1 | -27.8 | 63.7* | -2.1 | 9.1 | 60.2* | -71.7 | 18.5 | 68.2*
Cc1ccc(CC(=O)Nc2nc3c(s2)CCCC3)cc1 | -7.8 | 24.1 | -12.0 | -8.8 | -76.9 | i | . | . | 697 NFkB conf=-482.9
O=c1c2ccccc2cnn1-c1ccc2ccccc2c1 | -82.8 | . | -30.8 | -36.3 | -207.0 | -289.9 | -123.0 | . | 697 NFkB conf=-293.9
O=C(Nc1nc2c(F)cc(F)cc2s1)c1ccccn1 | -65.7 | 46.0 | 87.6* | 73.1* | -31.7 | i | . | . | 697 NFkB conf=-318.3
CC[C@@]1(O)C(=O)OCc2c1cc1n(c2=O)Cc2cc3c(CN(C)C)c(O)ccc3nc2-1 | 61.3* | -3.2 | 53.1 | 25.9 | 73.0* | -328.8 | 95.0* | . | 697 NFkB conf=-375.4
CC(=O)O[C@H]1C(=O)[C@]2(C)[C@H]([C@H](OC(=O)c3ccccc3)[C@]3(O)C[C@H](OC(=O)[C@H](O)[C@@H](NC(=O)c4ccccc4)c4ccccc4)C(C)=C1C3(C)C)[C@]1(OC(C)=O)CO[C@@H]1C[C@@H]2O | 42.9 | 54.1* | 39.7 | 95.3* | 70.9* | -18.5 | 64.8* | 57.0*
CN(CC(=O)Nc1ccc(F)c(F)c1)S(=O)(=O)c1cccc2nsnc12 | -0.2 | -10.9 | 19.5 | 6.0 | 6.3 | -24.8 | . | .
N=c1c2c(ncn1Cc1ccco1)Oc1c(ccc3ccccc13)C2c1ccccc1 (stereo not drawn) | 20.1 | . | 9.3 | -25.0 | 26.0 | -19.4 | . | .
CCC(=O)NC(=S)Nc1ccc(-c2nc3ccccc3s2)cc1 | -64.7 | 13.0 | -68.3 | -58.6 | -152.2 | -183.8 | -82.8 | .
SMILES | Gli-Sufu block | TAG inh | Shn3 inh set2 | aSyn UTR inh | Jurkat NFkB inh | 697 NFkB inh | Jurkat NFkB conf | TAG conf | others
Cc1cc(/C=N/NC(=O)c2cccs2)c(C)n1-c1ccccc1 | -4.1 | 0.2 | -14.5 | -18.5 | -196.3 | i | 0.4 | . | 697 NFkB conf=-38.3
CCOC(=O)c1[nH]c(C)c(C(=O)Nc2ccccc2C)c1C | -13.0 | 54.4* | -18.2 | -27.2 | 52.7* | -59.6 | 38.5 | 58.8*
CC1CCN(CC(O)COC2CC(C)CC(C)(C)C2)CC1 (stereo not drawn) | 4.7 | 7.0 | 3.9 | -2.8 | 1.1 | 0.7 | . | .
C[C@@H]1CN([C@@H](C)CO)S(=O)(=O)c2ccc(C#Cc3cccc(F)c3)cc2O[C@@H]1CN(C)CC1CC1 | . | 7.2 | -36.4 | . | . | . | . | .
Cc1ccc(NC(=O)c2noc3c2CCCCC3)cc1C | -87.7 | . | -0.2 | -25.4 | -247.5 | -317.2 | -114.2 | . | 697 NFkB conf=-305.6
CCCCCOC(=O)NCC(O)c1ccccc1 (stereo not drawn) | -88.5 | . | -43.7 | -127.9 | -78.2 | -86.1 | . | .
Cc1onc(-c2ccccc2)c1C(=O)Nc1cc(C(F)(F)F)ccc1N1CCOCC1 | 13.3 | 52.4* | 11.6 | 28.5 | 56.2* | -52.3 | 28.6 | 61.8*
COc1cc(C2=NOC(C(=O)NCc3cccs3)C2)cc(OC)c1OC (stereo not drawn) | 2.7 | 52.2* | 15.3 | 24.1 | 50.3* | -66.7 | 36.1 | 62.6*
COC(=O)/C=C/c1ccccc1S(=O)(=O)N(Cc1ccccc1)Cc1ccco1 | 8.9 | 53.8* | 6.1 | 89.4* | 55.9* | -90.1 | 7.2 | 47.6*
CCC(=NCCc1c(C)[nH]c2ccc(OC(F)(F)F)cc12)C1=C(O)CC(c2ccccc2)CC1=O (stereo not drawn) | 4.2 | 51.2* | 32.8 | 107.0* | 67.0* | -28.3 | 16.5 | 72.0*
